From PubChem BioAssay AID1578 (Sanford-Burnham Center for Chemical Genomics, 2009)
Out of some 290,000 compounds screened, about 3,000 (1%) were called active. The sample holds actives, similar compounds and a random draw of the others, so the mix is not that of the screen. Cut-off read from the data, not from the text of the source: active = inhibition mostly above about 36% (no sharp cut-off); inactive = mostly below about 34%.

Test: inhibition of NOD1-driven NF-kB reporter – cell-based, luminescence, uHTS, primary screen (AID 1578);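 note: HEK-293T reporter cells stimulated with the NOD1 agonist gamma-tri-DAP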
Conditions: NOD1-driven NF-kB luciferase reporter cells, at 4 µM, stronger effect = higher value

SMILES	inhibition
Clc1ccc(-n2nnc(-c3cccnc3Cl)n2)cc1Cl	-3% (inactive)
COC(=O)CNC(=O)C(NC(=O)c1ccc(Cl)cc1)C(C)C (configuration not stated)	1.3% (inactive)
O=C(Nc1ccon1)C12CC3CC(C1)CC(n1cnc([N+](=O)[O-])n1)(C3)C2	-18.8% (inactive)
O=C(Cc1ccc(-n2c(=O)c3ccccc3n(Cc3cccc([N+](=O)[O-])c3)c2=O)cc1)NCC1CCCO1 (configuration not stated)	5.4% (inactive)
CCC(C)(C)c1ccc(OCCCC[n+]2ccc(C)cc2)c(C(C)(C)CC)c1	43.7% (inactive)
CCn1cc(C(=O)OCC(=O)c2cc(C)n(-c3cccc(C(F)(F)F)c3)c2C)c(=O)c2ccc(C)nc21	62.7% (active)
CCOC(=O)/C(=N\Nc1ccccc1)P(=O)(c1ccccc1)c1ccccc1	43.4% (active)
COc1cccc(NC(=O)CSc2ccc3nnc(-c4ccncc4)n3n2)c1	10.7% (inactive)
COc1ccc(-c2noc(N3CCC(C(=O)NCc4ccc(F)cc4)CC3)n2)cc1	-38.2% (inactive)
COc1ccccc1S(=O)(=O)Nc1cc(S(=O)(=O)N2CCCCC2)ccc1N1CCOCC1	-35.7% (inactive)
CCCCNC(=O)Cn1c(-c2ccc(OC)cc2)noc1=O	-2.3% (inactive)
Cc1ccc(C(=O)C(C)N2C(=O)NC(C)(c3ccccc3)C2=O)cc1 (configuration not stated)	-36.5% (inactive)
CC(C)C(=O)OC/C(O)=C(\C#N)c1nc2ccccc2[nH]1	0.8% (inactive)
O=C(CN1CC[n+]2c(-c3cccs3)csc21)c1ccc(Br)cc1	5% (inactive)
O=S(=O)(NCCN1CCOCC1)c1ccc(-c2ccc(S(=O)(=O)NCCN3CCOCC3)cc2)cc1	-11.2% (inactive)
CNC(=O)c1c(NC(=O)c2cccc(C)c2)sc2c1CCC2	109% (active)
COc1ccc(CC(=O)OCN2C(=O)c3ccccc3C2=O)cc1	0.1% (inactive)
COCCCNC(=S)NNC(=O)Cn1nc(C)c(Br)c1C	0.3% (inactive)
CCN(CC)S(=O)(=O)c1ccc(NS(=O)(=O)c2ccc3oc(=O)[nH]c3c2)cc1	22.1% (inactive)
CCOC(=O)Cc1c(C)nc2c(-c3cccc(Br)c3)c[nH]n2c1=O	69.7% (active)
Cc1ccc(C)c(OCC(=O)Nc2cccc(S(=O)(=O)NC3=NCCCCC3)c2)c1	-2.9% (inactive)
COc1ccc(/C=C/c2ccc3cccc(O)c3n2)c(OC)c1OC	16.5% (inactive)
COc1ccc(CNCCC(c2ccccc2)c2ccc(OC(C)C)cc2)cc1OC (configuration not stated)	-3.1% (inactive)
CCN(CC(=O)Nc1ccc(NC(C)=O)cc1)C(=O)/C=C/c1cn(-c2ccccc2)nc1-c1ccc(C)cc1	15.8% (inactive)
Cc1ccc(C(=O)N(CC(=O)NC2CCCCC2)c2ccccc2F)s1	-27% (inactive)

SMILES	inhibition
Cc1nn(C)cc1CNC(=O)c1ccc(Br)o1	-3.1% (inactive)
COc1cc(/C=N/O)ccc1OCc1ccc(C(=O)O)cc1	100% (active)
CC(C)CC(C(=O)NC(C)(C)C)N(Cc1cccs1)C(=O)c1snc(C(N)=O)c1N (configuration not stated)	-13.4% (inactive)
FC(F)(F)c1cccc(-c2ccc(/C=N/Nc3nncc(-c4ccccc4)n3)o2)c1	-58.3% (inactive)
Cc1cc(CNC(=O)c2ccc(C)c([N+](=O)[O-])c2)c2ccccc2n1	26.1% (inactive)
COc1ccc(C2NC(=O)NC(C)=C2C(=O)OCc2ccc3c(c2)OCO3)cc1OC (configuration not stated)	15.1% (inactive)
CCN(CC)c1ccc(S(=O)(=O)N2CCOCC2)cc1NC(=O)CN1CCN(Cc2ccccc2)CC1	-3.8% (inactive)
O=C(Nc1cccnc1)Nc1cc(Cl)cc(Cl)c1	76.8% (active)
Cc1ccc(C(=O)Nc2ccc(CC(=O)O)cc2)o1	-4.8% (inactive)
Cc1cccc(-n2ncc3c(N4CCCC4)ncnc32)c1	-40.5% (inactive)
CCCOc1ccc(/C=N/Nc2ccccc2[N+](=O)[O-])c(O)c1	55.7% (inactive)
COc1cc(NC(=O)COc2ccc(-n3ccnc3)cc2)cc(OC)c1	39.3% (inactive)
COc1ccc(CCC(=O)N(c2nnc(-c3cccnc3)s2)C(C)C)cc1	-14.2% (inactive)
O=[N+]([O-])c1cccnc1N/N=C/c1ccccc1O	-18.6% (inactive)
COc1ccccc1OCc1n[nH]c(=S)n1Cc1ccccc1	-18.7% (inactive)
Cc1ccc(NC(=O)c2ccc(Nc3c([N+](=O)[O-])cc([N+](=O)[O-])cc3[N+](=O)[O-])cc2)cc1	4.8% (inactive)
CCC1CCCCN1C(=O)CCCc1ccccc1 (configuration not stated)	-21% (inactive)
COCCn1c(SCc2ccc(OC)c(F)c2)nnc1-c1ccncc1	-14.1% (inactive)
C=CCN1C(=O)C(CC(=O)O)SC1=Nc1ccc(N=Nc2ccccc2)cc1 (configuration not stated)	-20.5% (inactive)
O=C(/C=C/c1cccnc1)/C=C/c1cccnc1	49.7% (active)
CC(C)C(NS(=O)(=O)c1ccccc1)C(=O)OCc1cc([N+](=O)[O-])cc2c1OCOC2 (configuration not stated)	-12.4% (inactive)
Cc1ccnc(N2CCN(C(=O)CSc3nc4ccccc4nc3N3CCC(C)CC3)CC2)c1	3.8% (inactive)
COc1cc(-c2nnc3sc(C4CCCCC4)nn23)cc(OC)c1OC	-20.6% (inactive)
CC(C)[C@H](NC(=O)[C@@H]1CSC2c3ccccc3C(=O)N21)C(=O)NCc1ccncc1 (some centres not stated)	-23.2% (inactive)
O=[N+]([O-])c1cccc(NC(=S)Nc2nc(-c3ccccc3Cl)cs2)c1	88.1% (active)

SMILES	inhibition
Cc1c(CCC(=O)NCCC(=O)O)c(=O)oc2cc3occ(-c4ccccc4)c3cc12	-7.4% (inactive)
COc1ccc(/C=C(/NC(=O)c2ccco2)C(=O)N2CCCC2=O)cc1	-22.3% (inactive)
O=C(/C=C/c1ccccc1)Nc1cccc(C(=O)O)c1	96.6% (active)
Cc1ccc(C2CC(c3cccs3)=NN2C(=O)CCl)cc1 (configuration not stated)	95.3% (active)
Fc1ccccc1Cn1cnc(NC(=S)NCCc2ccccc2)n1	47.4% (active)
COc1cccc(OCc2cc(C(=O)NCc3ccccn3)no2)c1	-60.1% (inactive)
CC[n+]1c(/C=C/c2ccc(N(C)C)cc2)ccc2ccccc21	0.8% (inactive)
CCCC(C)c1nc(C(N)=O)c2[nH]c(=O)n(-c3ccc(OC)c(OC)c3)c2n1 (configuration not stated)	-11.9% (inactive)
CCC(C(=O)O)N1C(=O)C2CCCCC2C1=O (configuration not stated)	4.4% (inactive)
O=C(CCC(=O)NC1CCCCCC1)Nc1nnc(C(F)(F)F)s1	-18.1% (inactive)
Cc1ccc(-c2noc(C3CCCCC3)n2)cc1	-58.2% (inactive)
CCc1ccc(NC(=O)CN(c2ccccc2)S(=O)(=O)N(C)C)cc1	-17.6% (inactive)
CC(=O)Nc1cn(-c2ccccc2)nc1-c1ccccc1	-27.2% (inactive)
N#CC1=C(SCC(=O)NC2CC2)NC(=O)C(C#N)C12CCCCC2 (configuration not stated)	15.7% (inactive)
Cc1ccc2c(Cl)cc(Cl)c(OCC(=O)NCc3ccco3)c2n1	101% (active)
COc1ccc2c(c1)c1nc3n(c(=O)c1n2CC(=O)Nc1ccccc1)CCS3	-17.5% (inactive)
CCOC(=O)c1nnn2c1nc(N1CCOCC1)c1ccccc12	3.1% (inactive)
CC(C)(C)c1ccc(C(=O)NC(=S)NCc2ccco2)cc1	-11% (inactive)
O=C(NC1CC1)c1ccc(CS(=O)c2ccccc2)o1 (configuration not stated)	-19% (inactive)
Cc1ccc(Cl)cc1NC(=O)C1CCCN(S(=O)(=O)c2c(C)noc2C)C1 (configuration not stated)	-22.6% (inactive)
CC(C)(C)NC(=O)CN(C(=O)C1CSC(=O)C1)c1ccc2c(c1)OCCO2 (configuration not stated)	-20.5% (inactive)
CC1(C)CC(=O)C(C(c2ccccc2F)C2C(=O)CC(C)(C)CC2=O)C(=O)C1	0.7% (inactive)
O=C(CCCn1c(=S)[nH]c2cc3c(cc2c1=O)OCO3)N1CCN(c2ccc(F)cc2)CC1	-8.6% (inactive)
CCn1c(C)nc2cc(-c3nc4n(n3)Cc3ccccc3-4)ccc21	94% (active)
CC(=O)Oc1c(I)cc(I)cc1C(=O)Nc1ccc(Cl)cc1	85.8% (active)

SMILES	inhibition
CCOC(=O)CNC(=O)CSc1ncnc2c1cnn2Cc1ccccc1	55.8% (active)
Cc1ccc(-c2cn3nc(C)c(C)nc3n2)cc1	46.8% (inactive)
CN(C(=O)c1ccccc1C(=O)OCC(=O)NC(=O)NC(C)(C)C)C1CCCCC1	-11.4% (inactive)
CCC(O)(CC)C(=O)N/N=C/c1cc(Br)cc(Br)c1O	1.3% (inactive)
Cc1ccc2c(Cl)cc(Cl)c(OCC(=O)N(C(C)C)C(C)C)c2n1	-3.8% (inactive)
CC(C)(C)Nc1c([N+](=O)[O-])c(=O)sc2ccccc12	-30.9% (inactive)
CCCc1nc2c([nH]1)c(=O)n(C)c(=O)n2C	-7.1% (inactive)
Cc1cc(C)cc(NCc2ccncc2)c1	-8.1% (inactive)
CC(Oc1ccc(Cl)cc1Cl)c1nc(-c2ccc(NC(=O)c3ccccn3)cc2)no1 (configuration not stated)	-18.6% (inactive)
NC(=O)c1ccc(Oc2ccc(Cl)cc2)c([N+](=O)[O-])c1	2.7% (inactive)
CCCCN1C=CC(=C2N=c3cccc([N+](=O)[O-])c3=N2)C=C1	35.9% (inactive)
CC(=O)c1ccc(NC(=O)c2cnsn2)cc1	44.1% (inactive)
Cc1ccccc1C1C(C#N)=C(N)N(N(C)C)C2=C1C(=O)CC(C)(C)C2 (configuration not stated)	-10.1% (inactive)
CC1CCc2c(sc3ncnc(N4CCOCC4)c23)C1 (configuration not stated)	-28.8% (inactive)
CCn1nc(C(=O)OCC(=O)c2cc(C)n(Cc3cccs3)c2C)c2ccccc2c1=O	-15% (inactive)
Cc1[nH]n(-c2ccccc2)c(=O)c1-c1ccc(Cl)cc1	-30.5% (inactive)
CC(C)Cn1c(N)c(C(=O)COC(=O)C2CCCCC2)c(=O)n(C)c1=O	0.4% (inactive)
CCOc1ccc(N2C(=O)CC(NCCNc3ccc(C(=O)c4cccs4)cc3)C2=O)cc1 (configuration not stated)	-13.5% (inactive)
Oc1c(Br)cc(Br)cc1C=Nc1ccc2[nH]ncc2c1	8.5% (inactive)
O=C(NCC1COc2ccccc2O1)C1CCCN(S(=O)(=O)c2cccc3cccnc23)C1 (configuration not stated)	22.5% (inactive)
CC1CCN(c2ccc([N+](=O)[O-])cc2C(=O)O)CC1	-6.6% (inactive)
CCN(CC)CCCNc1ncnc2ccccc12	-25.6% (inactive)
